Laboratory results taken from PubChem BioAssay (Tox21).
Inconclusive results are not listed. Activity calls are given as the source filed them. Calls come from the whole dose curve; as a rule, active = well fitted curve in the direction sought with a large enough effect in the repeat runs; inconclusive = weak or mixed curves; inactive = no such curve, though single readings can be large; an effect the other way counts as inactive or inconclusive.
% is set by controls: 0 for no effect and ±100 for the full control effect; potency is the fitted concentration of half-maximal effect.
Note: nearly all actives have a fitted effect of over 50% in size.

These molecules were tested against Voltage-gated inwardly rectifying potassium channel KCNH2 (Homo sapiens) (UniProt Q12809) (assay: Human Ether-a-go-go-Related Gene (hERG) channel small molecule antagonists: fluorescence cell-based qHTS assay (AID 1671200;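 for activity change, negative = inhibition: hERG-expressing U2OS cells given a thallium stimulus after FluxOR II dye loading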)). Conditions: hERG-U2OS cells, FluxOR thallium flux fluorescence; series mostly up to 76.8 µM; activity change, negative = inhibition: at the top concentration.
Voltage-gated inwardly rectifying potassium channel KCNH2 (Homo sapiens), sequence (Q12809 whole entry, looked up): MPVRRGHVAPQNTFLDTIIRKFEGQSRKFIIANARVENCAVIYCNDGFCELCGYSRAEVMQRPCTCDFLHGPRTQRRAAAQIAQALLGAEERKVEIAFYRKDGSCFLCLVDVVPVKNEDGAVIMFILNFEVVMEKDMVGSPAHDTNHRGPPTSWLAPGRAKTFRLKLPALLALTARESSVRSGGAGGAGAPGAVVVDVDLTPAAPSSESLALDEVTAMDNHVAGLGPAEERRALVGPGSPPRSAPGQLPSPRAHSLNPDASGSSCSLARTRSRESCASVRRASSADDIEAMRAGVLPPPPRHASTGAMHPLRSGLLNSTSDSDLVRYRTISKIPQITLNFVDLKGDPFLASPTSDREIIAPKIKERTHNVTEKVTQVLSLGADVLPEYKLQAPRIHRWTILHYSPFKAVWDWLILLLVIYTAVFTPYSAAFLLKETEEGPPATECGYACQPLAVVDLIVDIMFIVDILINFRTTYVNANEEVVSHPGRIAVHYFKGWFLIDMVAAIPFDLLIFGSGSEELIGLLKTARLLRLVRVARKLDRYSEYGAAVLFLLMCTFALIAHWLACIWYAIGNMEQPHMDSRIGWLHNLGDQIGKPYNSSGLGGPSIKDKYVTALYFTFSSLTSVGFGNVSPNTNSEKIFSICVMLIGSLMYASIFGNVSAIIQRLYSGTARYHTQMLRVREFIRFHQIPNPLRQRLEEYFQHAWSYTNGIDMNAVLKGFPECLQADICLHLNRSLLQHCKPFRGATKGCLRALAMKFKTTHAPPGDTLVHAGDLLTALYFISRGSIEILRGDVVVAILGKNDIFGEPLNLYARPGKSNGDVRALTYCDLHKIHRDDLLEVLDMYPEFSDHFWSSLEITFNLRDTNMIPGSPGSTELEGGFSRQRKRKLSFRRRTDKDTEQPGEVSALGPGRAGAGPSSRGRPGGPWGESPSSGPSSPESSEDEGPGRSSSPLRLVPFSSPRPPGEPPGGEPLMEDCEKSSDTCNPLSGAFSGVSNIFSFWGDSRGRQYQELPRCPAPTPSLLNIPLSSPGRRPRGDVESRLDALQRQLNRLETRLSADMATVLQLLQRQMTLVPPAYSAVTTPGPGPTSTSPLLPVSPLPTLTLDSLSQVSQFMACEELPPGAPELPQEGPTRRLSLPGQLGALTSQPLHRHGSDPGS
In short: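 Cell line hERG-U2OS; dye FluxOR II, 1 h RT dark; Tl+ stimulus; ex 480/em 540 nm, read each second for 2 min.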
`COC(N)=O` was tested, and the “activity change, negative = inhibition” value was -2.13% (inactive).
With `CCOP(O)OCC` the “activity change, negative = inhibition” value was -0.781% (inactive).
`COC(=O)c1cncn1C(C)c1ccccc1` (centres undefined) was tested, and the “activity change, negative = inhibition” value was -1.95% [at 35.3 µM] (inactive).
For `COP(=O)(OC)O/C(=C/Cl)c1cc(Cl)c(Cl)cc1Cl`, the “activity change, negative = inhibition” value was -13.1% (inactive).
`CCCN(CC1CC1)c1c([N+](=O)[O-])cc(C(F)(F)F)cc1[N+](=O)[O-]` was tested, and the “activity change, negative = inhibition” value was -9.39% (inactive).
In the case of `O=C(O)C(F)(F)C(F)(F)C(F)(F)C(F)(F)C(F)(F)C(F)(F)C(F)(F)C(F)(F)C(F)(F)C(F)(F)F`, the “activity change, negative = inhibition” value is reported as 2.67% (inactive).
With `CCCCC(O)(Cn1cncn1)c1ccc(Cl)cc1Cl` (centres undefined) the “activity change, negative = inhibition” value was -17.8% (inactive).
With `O=C1NCN(c2ccccc2)C12CCN(CCCOc1ccc(F)cc1)CC2` the Potency was 601 nM (active).
In the case of `ClC=C(Cl)Cl`, the “activity change, negative = inhibition” value is reported as -3.61% (inactive).
In the case of `O=C(NCc1cccnc1)Nc1ccc([N+](=O)[O-])cc1`, the “activity change, negative = inhibition” value is reported as -0.244% (inactive).
In the case of `O=C(CCl)c1ccc(Cl)cc1Cl`, the “activity change, negative = inhibition” value is reported as -19.4% (inactive).
In the case of `NCC(CC(=O)O)c1ccc(Cl)cc1` (centres undefined), the activity change, negative = inhibition is reported as -9.45% [at 0.29 µM] (inactive).
In the case of `O=C(NC(=O)c1c(F)cccc1F)Nc1ccc(OC(F)(F)C(F)OC(F)(F)F)c(Cl)c1` (centres undefined), the “activity change, negative = inhibition” value is reported as 0.358% [at 35.3 µM] (inactive).
For `C[N+](C)(C)CCCl`, the “activity change, negative = inhibition” value was 0.374% (inactive).
`[O-][Cl+]O` was tested, and the “activity change, negative = inhibition” value was 1.26% (inactive).
With `O=C(O)c1ccccc1C(=O)Nc1cccc2ccccc12` the “activity change, negative = inhibition” value was -0.677% (inactive).
For `CNP(=O)(OC)Oc1ccc(C(C)(C)C)cc1Cl` (centres undefined), the “activity change, negative = inhibition” value was 1.53% (inactive).
With `II` the “activity change, negative = inhibition” value was 12.7% (inactive).
With `COc1nn(CSP(=S)(OC)OC)c(=O)s1` the “activity change, negative = inhibition” value was -4.02% (inactive).
With `CCCC(Cn1cncn1)c1ccc(Cl)cc1Cl` (centres undefined) the “activity change, negative = inhibition” value was -15.3% (inactive).
For `Clc1cc(Cl)c(Cl)c(Cl)c1`, the “activity change, negative = inhibition” value was 1.21% (inactive).
`CC1CC(CC2CCC(N)C(C)C2)CCC1N` (centres undefined) was tested, and the “activity change, negative = inhibition” value was -13.4% (inactive).
`Cc1ccc(-c2c(Cl)nc(C#N)n2S(=O)(=O)N(C)C)cc1` was tested, and the “activity change, negative = inhibition” value was 3.37% (inactive).
In the case of `CCO[C@H]1O[C@@H]2OC3(C)CC[C@H]4[C@H](C)CC[C@@H]([C@H]1C)[C@@]24OO3`, the “activity change, negative = inhibition” value is reported as 0.403% [at 35.3 µM] (inactive).
For `S=C=NCc1ccccc1`, the “activity change, negative = inhibition” value was -13.5% (inactive).
For `BrCCCCBr`, the “activity change, negative = inhibition” value was 1.33% (inactive).
In the case of `O=[N+]([O-])C(Br)(CO)CO`, the “activity change, negative = inhibition” value is reported as -2.24% (inactive).
For `C=CCOC(C)=O`, the “activity change, negative = inhibition” value was 0.61% (inactive).

These molecules were tested against Cytochrome P450 3A4 (Homo sapiens) (UniProt P08684) (assay: Cytochrome P450 Family 3 Subfamily A Member 4 (CYP3A4) small molecule antagonists: luciferase reporter qHTS assay (AID 1671201)). Conditions: P450-Glo CYP3A4 enzyme, luciferin luminescence, 1 h; series mostly up to 115 µM; activity change, negative = inhibition: at the top concentration.
Cytochrome P450 3A4 (Homo sapiens), sequence (P08684 whole entry, looked up): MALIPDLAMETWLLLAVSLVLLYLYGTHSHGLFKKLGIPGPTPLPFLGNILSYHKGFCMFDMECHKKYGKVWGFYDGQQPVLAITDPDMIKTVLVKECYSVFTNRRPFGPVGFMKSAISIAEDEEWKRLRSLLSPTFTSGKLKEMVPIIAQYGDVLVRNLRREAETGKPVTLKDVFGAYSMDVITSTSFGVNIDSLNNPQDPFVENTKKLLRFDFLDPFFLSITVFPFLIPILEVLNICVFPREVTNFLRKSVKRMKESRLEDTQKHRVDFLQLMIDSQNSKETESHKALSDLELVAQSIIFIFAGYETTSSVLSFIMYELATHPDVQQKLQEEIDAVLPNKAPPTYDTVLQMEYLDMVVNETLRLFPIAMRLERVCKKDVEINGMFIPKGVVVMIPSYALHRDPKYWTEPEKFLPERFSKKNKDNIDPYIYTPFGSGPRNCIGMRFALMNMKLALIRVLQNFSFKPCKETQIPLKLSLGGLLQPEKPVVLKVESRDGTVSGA
In short: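 Room-temperature assay throughout: 10 min compound–enzyme/substrate preincubation, 1 h reaction after NADPH regeneration solution, 20 min detection. Luciferin formed from proluciferin substrate is quantified by luminescence.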
In the case of `COC(N)=O`, the “activity change, negative = inhibition” value is reported as 9.11% (inactive).
With `CCOP(O)OCC` the “activity change, negative = inhibition” value was 1.22% (inactive).
With `COC(=O)c1cncn1C(C)c1ccccc1` (centres undefined) the Potency was 309 nM (active).
In the case of `COP(=O)(OC)O/C(=C/Cl)c1cc(Cl)c(Cl)cc1Cl`, the “activity change, negative = inhibition” value is reported as 58% (inactive).
`O=C(O)C(F)(F)C(F)(F)C(F)(F)C(F)(F)C(F)(F)C(F)(F)C(F)(F)C(F)(F)C(F)(F)C(F)(F)F` was tested, and the “activity change, negative = inhibition” value was 28.8% (inactive).
With `CCCCC(O)(Cn1cncn1)c1ccc(Cl)cc1Cl` (centres undefined) the Potency was 126 nM (active).
`O=C1NCN(c2ccccc2)C12CCN(CCCOc1ccc(F)cc1)CC2` was tested, and the “activity change, negative = inhibition” value was 105% [at 52.9 µM] (inactive).
`ClC=C(Cl)Cl` was tested, and the “activity change, negative = inhibition” value was -1.86% (inactive).
With `O=C(NCc1cccnc1)Nc1ccc([N+](=O)[O-])cc1` the Potency was 796 nM (active).
For `O=C(CCl)c1ccc(Cl)cc1Cl`, the “activity change, negative = inhibition” value was -7.18% [at 52.9 µM] (inactive).
With `NCC(CC(=O)O)c1ccc(Cl)cc1` (centres undefined) the activity change, negative = inhibition was 4.59% [at 0.435 µM] (inactive).
`O=C(NC(=O)c1c(F)cccc1F)Nc1ccc(OC(F)(F)C(F)OC(F)(F)F)c(Cl)c1` (centres undefined) was tested, and the “activity change, negative = inhibition” value was -0.38% [at 52.9 µM] (inactive).
For `C[N+](C)(C)CCCl`, the “activity change, negative = inhibition” value was 3.91% (inactive).
`[O-][Cl+]O` was tested, and the “activity change, negative = inhibition” value was 6.43% (inactive).
`CNP(=O)(OC)Oc1ccc(C(C)(C)C)cc1Cl` (centres undefined) was tested, and the “activity change, negative = inhibition” value was -21.5% (inactive).
In the case of `CC(c1ccc(O)cc1)(c1ccc(O)cc1)c1ccc(O)cc1`, the Potency is reported as 31700 nM (active).
With `CCCC(Cn1cncn1)c1ccc(Cl)cc1Cl` (centres undefined) the “activity change, negative = inhibition” value was -10.7% (inactive).
In the case of `Clc1cc(Cl)c(Cl)c(Cl)c1`, the “activity change, negative = inhibition” value is reported as 5.27% (inactive).
For `CC1CC(CC2CCC(N)C(C)C2)CCC1N` (centres undefined), the Potency was 2870 nM (active).
For `CCC(Cl)CCl` (centres undefined), the “activity change, negative = inhibition” value was 11.2% (inactive).
In the case of `Cc1ccc(-c2c(Cl)nc(C#N)n2S(=O)(=O)N(C)C)cc1`, the “activity change, negative = inhibition” value is reported as -1.49% (inactive).
For `S=C=NCc1ccccc1`, the Potency was 20200 nM (active).
For `BrCCCCBr`, the “activity change, negative = inhibition” value was 1.69% (inactive).
With `CCCCC(CC)COP(=O)(Oc1ccccc1)Oc1ccccc1` (centres undefined) the Potency was 5640 nM (active).
With `O=[N+]([O-])C(Br)(CO)CO` the “activity change, negative = inhibition” value was -0.779% (inactive).
In the case of `C=CCOC(C)=O`, the “activity change, negative = inhibition” value is reported as 160% (inactive).
